17 compounds from PubChem BioAssay AID651949 (Broad Institute, 2012) can be followed below.

Potency and affinity values are given separately. Active and inactive are the calls of the source.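 The calls were made as follows: active = compounds lowering cell ATP signal whose fitted half-maximal concentration is at most twice the top tested dose; inconclusive = flat curve with 30 to 70% signal loss, or poor fit; inactive = the rest.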

A short description of this assay: HEK293T cell cytotoxicity, dose response, cytotoxicity control, CellTiter-Glo luminescence, dry powder, set 6 (AID 651949). To be noted: HEK293T viability, CellTiter-Glo ATP luminescence, 48 h; series mostly up to 26 µM; activity change, negative = cytotoxicity: at the top concentration.
In the case of `FC(F)(F)Oc1cccc(CSc2nnc(-c3ccccc3)o2)c1`, the “activity change, negative = cytotoxicity” value is -14.2% (inactive).

Regarding `O=S(Cc1cn(-c2ccccc2)nn1)c1nnc(-c2ccc(Cl)cc2)o1` (configuration not stated), the “activity change, negative = cytotoxicity” value is 10.6% [at 12 µM] (inactive).

On to `Cc1cccc(CSc2nnc(-c3ccc(Cl)cc3)o2)n1`, for which the “activity change, negative = cytotoxicity” value is -19.3% (inactive).

Consider `Brc1ccc(CSc2nnc(-c3ccccc3)o2)cc1`, for which the “activity change, negative = cytotoxicity” value was -4.14% (inactive).

On to `COCCOCCSc1nnc(-c2ccccc2)o1`, for which the “activity change, negative = cytotoxicity” value is 15% (inactive).

In the case of `Clc1ccc(-c2nnc(SCc3cn(Cc4ccccc4)nn3)o2)cc1`, the “activity change, negative = cytotoxicity” value is 16.9% (inactive).

As for `c1ccc(-c2nnc(SCCN3CCOCC3)o2)cc1`, the “activity change, negative = cytotoxicity” value was 5.28% (inactive).

For the compound `c1ccc(-c2nnc(SC(c3ccccc3)c3ccccc3)o2)cc1`, the “activity change, negative = cytotoxicity” value was -24.1% (inactive).

`c1ccc(CSc2nnc(-c3ccc(-c4ccccc4)cc3)o2)cc1`: the “activity change, negative = cytotoxicity” value is -14.9% (inactive).

Consider `COc1cccc(CSc2nnc(-c3ccccc3)o2)c1`, for which the “activity change, negative = cytotoxicity” value was -8.87% (inactive).

With `Cc1ccc(-c2nnc(SCc3ccccc3)o2)cc1`, the “activity change, negative = cytotoxicity” value was -14.3% (inactive).

For `Fc1cccc(CSc2nnc(-c3ccccc3)o2)c1`, the “activity change, negative = cytotoxicity” value is 9.95% (inactive).

For the compound `N#Cc1ccc(-c2nnc(SCc3ccccc3)o2)cc1`, the “activity change, negative = cytotoxicity” value is -23% (inactive).

Regarding `c1ccc(-c2nnc(SC3CCCCC3)o2)cc1`, the “activity change, negative = cytotoxicity” value is -2.18% (inactive).

Consider `Clc1cccc(CSc2nnc(-c3ccccc3)o2)c1`, for which the “activity change, negative = cytotoxicity” value was -22.5% (inactive).

On to `FC(F)(F)Oc1ccccc1-c1nnc(SCc2ccccc2)o1`, for which the “activity change, negative = cytotoxicity” value was 8.46% (inactive).

For `FC(F)(F)c1ccccc1-c1nnc(SCc2ccccc2)o1`, the “activity change, negative = cytotoxicity” value is 2.29% (inactive).
